The list is not random: actives were taken first. Their share in the collection is about 19%.
IL1B secr inh – inhibitors of inflammasome signaling (IL-1 beta secretion); THP-1 LPS/ATP IL-1B secretion, AlphaLISA, 16 h; hits give low values; activity change, % at 57.5 µM; actives 4.7% (n = 360,000); in the data active means activity change below about -50%; inconclusive means mostly about -30% to -49%
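Secreted IL-1B measured by AlphaLISA bead assay after 16 h compound exposure of THP-1 cells; compounds (final up to 57.5 uM) added 1 h before LPS (250 ng/mL) and ATP (1.25 mM) stimulation; lower signal means less secretion.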
ELG1 repair inh – inhibitors of ELG1-dependent DNA repair in HEK293T cells; HEK293T ELG1-luciferase reporter, luminescence, 16 h; DNA damage induced by 5-fluorouridine; Potency, µM (doses to about 46.1 µM), for inactives: top-dose activity change, negative = inhibition, hits mostly inhibitors; actives 2.3% (n = 330,000); AID 504467; further: potency means the concentration at half of the fitted maximal effect; nearly all actives have a fitted effect of over 55% in size
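Overnight (16 hr) co-exposure of 2,000 cells/well to 5-fluorouridine and compound at 37 °C preceded detection. Luciferase was quantified via ONE-Glo luminescence; loss of signal denotes inhibition.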
DT40 TDP1 no CPT – qHTS for Inhibitors of human tyrosyl-DNA phosphodiesterase 1 (TDP1): qHTS in cells in absence of CPT; DT40 Tdp1-/- hTDP1 cells, no CPT, ATP luminescence, 48 h; Potency, µM (highest dose often 46.2 µM), for the others: top-dose activity change, negative = growth inhibition, most hits filed as inhibitors; actives 15% (n = 420,000); AID 686978, 2013; further: potency means the concentration at half of the fitted maximal effect; nearly all actives have a fitted effect of over 55% in size
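No-CPT arm: Tdp1-/-;hTDP1 DT40 cells (400/well) plus compounds, incubated ≥48 hr at 37 °C. Readout CellTiter-Glo luminescence.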
HT1080NT lethal – kills 2HG-producing HT-1080-NT fibrosarcoma cells; actives 1.6% (n = 360,000); AID 686970; HT-1080-NT fibrosarcoma viability, CellTiter-Glo ATP luminescence, 48 h; Potency, µM (titrated, usually from 46.1 µM), for the others: at the highest dose activity, negative = less viability, most hits filed as cytotoxic;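 further: NT is the 2HG producing partner of a matched IDH1 knockdown line; potency means the concentration at half of the fitted maximal effect; 0% = DMSO-treated cells and -100% = media-only wells without cells; nearly all actives have a fitted effect of over 55% in size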
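Luminescent CellTiter-Glo readout after 48 hours of compound exposure at 37 degrees C defined viability of HT-1080-NT cells. Activity was normalized to DMSO wells and cell-free media wells; concentration-response curves were fitted and assigned curve classes.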
HT1080 IDH1KD tx – kills HT-1080 cells with IDH1 knockdown; HT-1080 IDH1 knockdown viability, ATP luminescence, 48 h; Potency, µM (series often up to 46.1 µM), for inactives: top-dose activity, negative = toxicity, most hits filed as cytotoxic; actives 2% (n = 360,000); AID 686971;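 further: potency means the concentration at half of the fitted maximal effect; 0% = DMSO wells and -100% = cell-free medium wells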
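Using the IDH1-knockdown HT-1080 line run in the same batch and compound series as the NT line, viability after 48 h at 37 °C was determined by CellTiter-Glo luminescence and expressed as % activity.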
DT40 TDP1 CPT – DT40-hTDP1 cell growth loss with CPT. chicken DT40 Tdp1-/-;hTDP1 cells + 20 nM CPT, ATP luminescence, 48 h. Potency, µM (titrated, usually from 46.2 µM), inactives show at the top dose activity change, negative = growth inhibition, usual class: inhibitors. actives 12% (n = 420,000). AID 686979; further: potency means the concentration at half of the fitted maximal effect; nearly all actives have a fitted effect of over 55% in size
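Chicken DT40 Tdp1-/- cells stably complemented with human TDP1 were seeded at 400 cells/well in medium containing 20 nM camptothecin, exposed to pin-transferred compounds, and grown at 37 °C for at least 48 hr. Viability was read as ATP luminescence.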
Active calls of the source: *; ? = inconclusive; · = no result given; [ ] = another dose, or the depositor's remark. Unless noted, the call rests on the fitted dose curve; in most records, active means well fitted curve in the direction sought with a large enough effect; inconclusive means small, poorly fitted or top-dose-only effect, or another doubt; inactive means no such curve, though single readings can be large; an effect the other way counts as inactive or inconclusive. Unless noted, on the % scale 0 is the no-effect control and ±100 the full control effect.

SMILES	IL1B secr inh	ELG1 repair inh	DT40 TDP1 no CPT	HT1080NT lethal	HT1080 IDH1KD tx	DT40 TDP1 CPT
CC(=O)Nc1ccc(C(=O)NNC(=O)C2C3CCCCC32)cc1 (stereo unspecified)	19.7	-4.3%	3.4%	6.4%	4.1%	-0.2%
COc1ccccc1CNC(=O)C1(C)CCN1C(=O)Cc1ccc(-c2ccccc2)cc1 (stereo unspecified)	-23.4	·	14.6µM*	?	?	16.4µM*
COc1c2c(cc3oc(=O)ccc13)OC(C)(C)C=C2	10.0	?	25.9µM*	0.0%	-4.8%	?
COc1ccc(OC)c(/C=C/C(=O)OCC(=O)N2C(C)CCCC2C)c1 (stereo unspecified)	-27.6	20.6µM*	10.3µM*	-5.5%	9.1%	?
Nc1ncnc2c1ncn2[C@@H]1O[C@H](CNC(=O)[C@@H](N)C2CCCCC2)[C@@H](O)[C@H]1O	0.9	5.5%	-1.5%	3.0%	7.7%	-2.3%
CCCS(=O)(=O)N1CCN(S(=O)(=O)c2ccccc2[N+](=O)[O-])CC1	-0.9	-12.5%	-1.0%	11.6%	22.5%	0.0%
COc1ccc(CCNC(=O)CSc2nc3ccccc3nc2Cc2ccc(C)cc2)cc1OC	·	·	?	·	·	-8.8%
Cc1nn2cc(-c3ccc(OC(C)C)cc3)nc2s1	·	·	?	·	·	-24.8%
CCC(C(=O)NCCC(C)C)N(C(=O)Cn1nnc(-c2ccc(C)cc2)n1)c1cccc(O)c1 (stereo unspecified)	·	·	16.4µM*	·	·	?
CC(=O)Nc1ccc(-c2ccnc3c2CC(C(=O)Nc2ccc(C(C)C)cc2)O3)cc1 (stereo unspecified)	-23.3	·	?	?	-26.1%	?
COc1ccccc1CN(C)C[C@@H]1OCc2cnnn2CCCC(=O)N([C@H](C)CO)C[C@H]1C	13.9	·	?	-2.3%	4.8%	-13.5%
Cc1ccc(NC(=O)Cn2c(=O)oc3cc(S(=O)(=O)N4CCC(C)CC4)ccc32)cc1C	19.5	?	?	?	?	14.6µM*
CCOc1ccc(NC(=O)c2c(Nc3ccc(OC)cc3OC)sc(C(=O)c3ccc(Cl)cc3)c2N)cc1	·	·	13µM*	·	·	11.6µM*
COc1ccc(-c2noc(CN(C(=O)c3c(-c4ccccc4Cl)noc3C)C(C)C)n2)cc1	-5.4	?	23.1µM*	0.2%	-11.7%	16.4µM*
CCC(CC)C(=O)N(C)c1c(C)nc2c(OCc3ccc(OC(F)F)cc3)cccn12	-9.6	·	11.6µM*	-20.3%	-2.6%	11.6µM*
CCCC(C)C(=O)Nc1nc(C)c(-c2csc(Nc3ccccc3OC)n2)s1 (stereo unspecified)	2.5	?	23.1µM*	2.4%	-0.5%	16.4µM*
COCCCNC(=O)C1CCN(Cc2nc(-c3ccc(OC)c(OC)c3)oc2C)CC1	·	·	0.5%	·	·	18.1%
Cc1cc(Oc2ccccc2)nc(SCC(=O)Nc2ccc(Cl)c(Cl)c2)n1	-8.0	-32.8%	18.4µM*	-11.5%	-22.4%	?
CC(NCc1cc(Br)ccc1OCC(=O)NCc1ccccc1)c1ccccc1 (stereo unspecified)	-68.0*	?	?	-3.0%	-17.6%	?
CCCS(=O)(=O)N1CC(=O)N(c2cccc(Cl)c2C)C(C)(C(=O)NC2CCCC2)C1 (stereo unspecified)	·	·	-0.8%	·	·	-21.8%
O=C(c1csnn1)N1CCC2(CCCN(c3ccccc3)C2)CC1	·	·	?	·	·	11.5%
O=[N+]([O-])c1cccc(-c2nc(Oc3ccc(Cl)cc3)c3ccccc3n2)c1	·	7.9%	·	·	·	·
CCSc1nc2sc3c(c2c(=O)n1C1CCCCC1)CCN(C)C3	-24.6	-24.1%	14.6µM*	-6.8%	-19.0%	16.4µM*
CCOC(=O)C1CCCN(S(=O)(=O)c2cc3c(cc2C)NC(=O)CO3)C1 (stereo unspecified)	·	·	?	·	·	-23.3%
COc1ccc(S(=O)(=O)N2CCC(C(=O)NC(c3nc4ccccc4[nH]3)C(C)C)CC2)cc1 (stereo unspecified)	0.0	-2.0%	?	6.7%	9.6%	-18.2%
SMILES	IL1B secr inh	ELG1 repair inh	DT40 TDP1 no CPT	HT1080NT lethal	HT1080 IDH1KD tx	DT40 TDP1 CPT
C/C=C(/C)C(=O)O[C@@H]1c2cc3c(c(OC)c2-c2c(cc(OC)c(OC)c2OC)[C@@H](OC(C)=O)[C@@H](C)[C@H]1C)OCO3	1.5	-6.8%	16.4µM*	1.8%	10.7%	18.4µM*
CCO[C@@H]1OC(C(=O)N2CCCCCCC2)=C[C@H](C2CCCCC2)[C@H]1CCCO	-26.1	16.0%	?	6.5%	-6.9%	13µM*
Cc1cc(NC(=O)/C=C/c2cccc(Cl)c2)n(-c2nc3ccccc3[nH]2)n1	26.5	?	11.6µM*	-3.9%	-9.0%	-91.9%
COc1cc2[nH]c(=O)n(CCC(=O)N3CCN(Cc4ccc5c(c4)OCO5)CC3)c(=O)c2cc1OC	?	5.5%	-24.4%	9.9%	14.6%	?
Oc1ccc(C[C@H]2CN([C@@H](Cc3ccccc3)CN3CCCC3CN3C(=S)NC[C@@H]3Cc3ccccc3)C(=S)N2CC2CCCCC2)cc1 (stereo partly specified)	10.8	·	16.4µM*	-20.2%	-14.9%	?
CCCS(=O)(=O)Nc1cccc(-c2ccc3nnc(C)n3n2)c1	20.3	?	?	-15.6%	-1.4%	?
O=C(Nc1ccc(F)cc1F)NC1CCN(S(=O)(=O)c2ccc(F)cc2)CC1	-8.9	4.3%	?	-6.2%	-14.0%	-21.4%
CC(C)(C)NC[C@@H](O)COc1cccc2c1CCCC2=O	-5.4	20.1%	0.4%	1.6%	-8.4%	-4.8%
Cc1ccc(C(=O)c2ccccc2C(=O)OCC(=O)NCCc2ccc(Cl)cc2Cl)cc1	-17.3	-10.6%	?	-12.2%	-18.2%	?
CC(C)(C)c1ccc(SCCc2cccnc2)cc1	-8.1	?	-13.8%	2.5%	8.3%	-18.6%
CC(C)N(Cc1nc(-c2ccc(Cl)cc2)no1)C(=O)CCCN1C(=O)c2ccccc2C1=O	0.5	23.1µM*	-25.7%	-3.8%	-1.4%	?
CCOC(=O)C(C)Nc1ncnc2onc(C)c12 (stereo unspecified)	·	·	-15.2%	·	·	10.8%
Cc1ccn2c(Cc3ccccc3)c(-c3ccccc3)nc2c1	38.6	·	18.4µM*	2.5%	5.7%	18.4µM*
CC(=O)N(Cc1ccccc1)c1c(N)nc(N)[nH]c1=O	-102.9*	·	0.1%	15.7%	13.1%	8.3%
Cc1cccc(OCc2nnc(SCC(=O)Nc3ccc(C)cc3C)o2)c1	·	·	?	·	·	-20.9%
COc1ccc(NC(=O)CSc2nc3c([nH]c4ccccc43)c(=O)n2-c2ccccc2)c(OC)c1	·	·	-24.3%	·	·	-27.3%
